Compound activity: PubChem BioAssay, National Center for Advancing Translational Sciences (NCATS)
Sampled rows, rich in hits. Any-hit rate of the full collection: about 1.7%.
GLP-1R agonist – agonists of human GLP-1 receptor; Potency, µM (titrated, usually from 45.6 µM), for inactives: at the top dose activation, actives largely listed as activators; P43220; HEK293 GLP-1R CRE-luciferase, luminescence, 4-6 h; cells express a hypersensitive GLP-1R form; hit rate 0.007% among 380,000; note: % of control where 0% means no effect
Target sequence (P43220 whole entry, looked up): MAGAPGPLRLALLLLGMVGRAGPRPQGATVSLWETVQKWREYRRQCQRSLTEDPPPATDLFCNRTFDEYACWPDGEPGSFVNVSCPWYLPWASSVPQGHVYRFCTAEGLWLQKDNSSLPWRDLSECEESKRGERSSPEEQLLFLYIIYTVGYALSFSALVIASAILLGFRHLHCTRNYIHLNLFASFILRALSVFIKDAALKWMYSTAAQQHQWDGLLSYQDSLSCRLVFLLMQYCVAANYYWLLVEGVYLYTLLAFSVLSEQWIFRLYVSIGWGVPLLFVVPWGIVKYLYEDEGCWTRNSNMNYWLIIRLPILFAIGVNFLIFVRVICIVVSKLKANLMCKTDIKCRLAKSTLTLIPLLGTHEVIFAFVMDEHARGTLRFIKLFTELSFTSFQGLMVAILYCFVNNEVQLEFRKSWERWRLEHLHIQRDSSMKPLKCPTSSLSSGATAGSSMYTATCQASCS
PTHR1 agonist – activates the human parathyroid hormone receptor PTHR1 | Q03431 | HEK293 GP2 PTHR1 cells, GloSensor cAMP luminescence, 1 h | Potency, µM (titrated, usually from 115 µM), without a hit: at the top dose activation, most hits filed as activators | hit rate 0.075% among 410,000; note: nearly all actives have a fitted effect of over 55% in size
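HEK-293-derived GP2 cells expressing PTHR1 and a GloSensor cAMP reporter, 3,000/well, plated overnight, given luciferin plus IBMX (each 0.5 mM as added) for 1 h at 37 °C, then compound for 1 h at 37 °C. Luminescence was read after 15 min at room temperature.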
GLP-1R inv ag – inverse agonists of human GLP-1 receptor | Potency, µM (highest dose often 38.3 µM), for the others: at the highest dose activity change, negative = inhibition, hits mostly inhibitors | hit rate 1.6% among 410,000 | HEK293 GLP-1R CRE-luciferase, luminescence, 24 h; GLP-1R form is constitutively active; note: % is set by controls: 0 for no effect and ±100 for the full control effect; nearly all actives have a fitted effect of over 55% in size
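Using stably transfected HEK293 (constitutively active GLP-1R, cAMP-luciferase reporter), compounds were incubated 24 hr and luciferase measured by luminescence.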
HEK293 tox – cytotoxicity in counter-screen for GLP-1R inverse agonists | HEK293 cAMP-luciferase reporter cells, luminescence, 24 h | Potency, µM (titrated, usually from 38.3 µM), for inactives: at the top dose activity change, negative = inhibition, hits mostly inhibitors | hit rate 0.13% among 410,000 | AID 624418;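 note: loss of luciferase light is scored as toxicity; % is set by controls: 0 for no effect and ±100 for the full control effect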
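MLSMR compounds, 24 hr on cells at 37 deg C/5% CO2; luminescence after luciferase reagent (12 min RT). Inhibition counted as the undesired cytotoxic outcome.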
Active calls of the source: *; i = inactive; ? = inconclusive; . = no result given; [ ] = remark or other dose. Calls come from the whole dose curve; as a rule, active = well fitted curve in the direction sought with a large enough effect; inconclusive = small, poorly fitted or top-dose-only effect, or another doubt; inactive = no such curve, though single readings can be large; an effect the other way counts as inactive or inconclusive. Potency is the fitted concentration of half-maximal effect.

SMILES	GLP-1R agonist	PTHR1 agonist	GLP-1R inv ag	HEK293 tox
Cc1ccc(N2CCN(CC(O)COc3cccc4ccccc34)CC2)cc1 (stereo not given)	-6%	-26%	11µM*	?
CCc1ncc(C(O)c2ccc(Cl)cc2)n1Cc1ccccc1 (stereo not given)	-8%	-19%	8.9µM*	-4%
CCOP(=O)(OCC)C(NC(=O)Nc1cccc(Cl)c1)c1ccccc1 (stereo not given)	3%	i	7.9µM*	0%
CCOc1ccc(/C=C/C(O)=C2/C(=O)N(C)C3(C)CC2c2ccccc2O3)cc1OC (stereo not given)	10%	-35%	3.2µM*	-5%
Cc1ccc(NC(=O)N2CCN(c3ccc(Cl)c(Cl)c3)CC2)cc1	.	-90%	?	-8%
Cc1nn2c(N3CCOCC3)cc(C(C)C)nc2c1-c1ccccc1	-3%	-15%	11%	4%
C/C(=N\NC(=O)c1ccccc1)c1ccccc1F	4%	i	22%	13%
Cc1cc(C)c(S(=O)(=O)N2CCN(C(=O)c3c(C)nn(-c4ccccc4)c3Cl)CC2)c(C)c1	-19%	-42%	8.9µM*	-8%
CCCCCNC(=O)C(c1ccccc1)n1c(=O)c(-c2cc3ccccc3[nH]2)nc2ccccc21 (stereo not given)	.	-14%	?	i
COCCCNCCCCSc1ccc(Cl)cc1	20%	i	11µM*	-4%
Cc1ccc(CN2CCC(CNC(=O)Nc3ccc(Cl)cc3)C2)cc1 (stereo not given)	.	i	-28%	-18%
c1coc(CNc2nc(N3CCCCC3)nc3ccccc23)c1	1%	-17%[57.5 µM]	?	?
CCC1Oc2ccccc2N(CC(=O)NCc2ccccc2)C1=O (stereo not given)	.	15%	7%	1%
COc1ccc(CCc2ccc3ccccc3n2)cc1	23%	-29%	10µM*	-7%
COc1cccc(CNC(=O)c2cc(C)nc3c2c(C)nn3-c2cccc(F)c2)c1	.	i	2%	6%
O=C(N/N=C/c1ccc(F)cc1)c1cc(-c2ccccn2)nc2ccccc12	-8%	-16%	19%	-1%
FC(F)(F)c1nc(-c2cccs2)ncc1-c1nnnn1-c1ccc(Cl)cc1	-15%	i	7.1µM*	-29%
COc1ccc(S(=O)(=O)n2nc(C)c(S(=O)(=O)N3CCC(C)CC3)c2C)cc1C	-2%	i	9%	-3%
O=c1[nH]c(=S)[nH]c2nc(-c3ccccc3)cnc12	1%	-7%	-9%	-12%
CC(C)(C)c1cc(CCC(=O)N2CCCC2)cc(C(C)(C)C)c1O	-1%	-12%	?	12%
CCCCCCCn1c(=N)n(CC(O)c2ccco2)c2ccccc21 (stereo not given)	4%	-20%	11µM*	?
Cc1cc2c3c(c1)C(C)(c1ccccc1)CC(C)(C)N3C(=O)C21C(C#N)=C(N)OC2=C1C(=O)CC(C)(C)C2 (stereo not given)	-17%	-6%[57.5 µM]	?	-24%
FC(F)(F)c1ccc(Oc2ccc3ccccc3c2Br)nc1	10%	-38%	10µM*	20%
Cc1ccc(C(=O)NCCCn2ccnc2)cc1[N+](=O)[O-]	-2%	6%	-18%	1%
CCOC(=O)C(Oc1ccc2c(-c3ccccc3)cc(=O)oc2c1)c1ccccc1 (stereo not given)	14%	-6%	11µM*	24%
SMILES	GLP-1R agonist	PTHR1 agonist	GLP-1R inv ag	HEK293 tox
Cc1cccc(N2CCN(C(=O)c3ccc(Cl)c(S(=O)(=O)N4CCc5ccccc5C4)c3)CC2)c1C	-3%	-9%	7.1µM*	1%
Cc1ccc(CNC(=O)c2c3c(nc4ccccc24)C(=O)N(C2CCCCC2)C3)cc1	.	-20%	11µM*	-5%
CC(=O)N1CCCc2cc(S(=O)(=O)N3CCC(C(=O)Nc4ccc(C)cc4Cl)CC3)ccc21	.	-71%	23%	9%
CCOC(=O)c1c(-c2ccccc2)csc1NC(=O)c1nc(S(=O)(=O)CC)ncc1Cl	.	-61%	16%	0%
CC(C)c1cc(-c2cc(C(=O)NCc3ccccc3)on2)nc(NCC2CC2)n1	-4%	-27%	13µM*	0%
Cc1cccc(COC[C@H](Cc2ccccc2)N2CCN(C(=O)c3ccc(C(F)(F)F)cc3)CCC2=O)c1	5%	-39%	?	-29%
O=C1c2ccccc2C2(c3cc(C(F)(F)F)cc(C(F)(F)F)c3)NCCN12 (stereo not given)	20%	i	10µM*	-15%
COc1ccccc1N1CCN(C(=O)CCn2cnc3onc(-c4ccc(F)cc4)c3c2=O)CC1	.	i	-1%	1%
CCCNC(=O)CSc1nc2nc(C)c(Cc3ccccc3Cl)c(C)n2n1	.	i	-7%	-4%
O=C(NC(NC(=S)Nc1ccc(Cl)cc1)C(Cl)(Cl)Cl)c1ccco1 (stereo not given)	-2%	-36%	3.5µM*	?
COc1ccc(/C=N/N2CCOCC2)cc1Cn1nc(C)c([N+](=O)[O-])c1C	2%	-19%	-17%	-2%
CCN(CC)CCNC(=O)c1ccc(NC(=O)c2ccc(S(=O)(=O)N3CCCCCC3)cc2)cc1	6%	-14%	?	?
CNCCC=C1c2ccccc2CCc2ccccc21	11%	-5%	6.3µM*	-18%
Cc1c(C(=O)N2CC(C)OC(C)C2)oc2ccccc12 (stereo not given)	10%	i	0%	3%
CCOc1ccc(C(=O)Nc2c(C)nc(Nc3ccccc3)nc2Nc2ccccc2)cc1OCC	-1%	6%	10µM*	-14%
O=C(Nc1ccc(F)c(Cl)c1)C1Cc2ccccc2CN1S(=O)(=O)c1ccc(F)cc1 (stereo not given)	.	-29%	10µM*	-5%
COc1ccccc1CNc1nc(Nc2ccccc2-n2cccn2)c2sccc2n1	33%	-12%	3.2µM*	-10%
CCCN(c1ccc(C(C)C)cc1)S(=O)(=O)c1ccc2c(c1)oc(=O)n2CC(=O)OCC	.	-8%	?	-5%
Cc1cc(C)c(S(=O)(=O)N2CCN(C(=O)c3ccc(-n4nc(C)c(Cl)c4C)cc3)CC2)c(C)c1	1%	-11%	7.1µM*	7%
CCN1C(=O)c2ccccc2S(=O)(=O)c2ccc(C(=O)NCc3ccccc3)cc21	0%	-5%	8%	4%
COC(=O)c1c(C(=O)OC)c2c(-c3ccccc3)cc3cccc1n32	9%	-31%	8.9µM*	193%
CCN(CC)S(=O)(=O)c1ccc2nc(NC(=O)c3cncc(Br)c3)sc2c1	.	i	12%	10%
CCOc1ccc(NC(=S)N2CCC(c3ccc(C)cc3)C2)cc1 (stereo not given)	5%	-7%	10µM*	-13%
CCCCN1CC(c2nc3ccccc3n2CCCCOc2cccc(C)c2C)CC1=O (stereo not given)	.	-3%	?	-15%
Cc1ccc(C2=NN(C(=O)CCl)C(c3cccs3)C2)o1 (stereo not given)	10%	-30%	3.2µM*	?
COc1ccc(OC(C)C(=O)NCCC2=CCCCC2)cc1 (stereo not given)	25%	-12%	11µM*	-6%
CC(=O)c1cc(-c2ccc(F)cc2)n(CC(=O)NC2CCCCCC2)c1C	.	-13%	6%	-9%
